In PubChem BioAssay (Tox21):
Results filed as inconclusive are left out. Activity calls are given as the source filed them. Unless noted, calls come from the whole dose curve; as a rule, active = well fitted curve in the direction sought with a large enough effect in the repeat runs; inconclusive = weak or mixed curves; inactive = no such curve, though single readings can be large; an effect the other way counts as inactive or inconclusive.

What was measured:
[1] = molecular target: Acetylcholinesterase (Homo sapiens) (UniProt P22303); assay: Acetylcholinesterase (AChE) small molecule antagonists: enzyme-based qHTS assay (AID 1347397; calls by dose curve; note: nearly all actives have a fitted effect of over 55% in size); conditions: Potency: AChE enzyme activity inhibition
Method in brief: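 Absorbance-based detection of thiocholine with DTNB served as the read-out. Recombinant human AChE was exposed to compound for 30 min at RT before a 10 min RT incubation with acetylthiocholine.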

[2] = molecular target: Acetylcholinesterase (Homo sapiens) (UniProt P22303); assay: Acetylcholinesterase (AChE) small molecule antagonists: fluorescence cell-based qHTS assay (AID 1347398; calls by dose curve; note: nearly all actives have a fitted effect of over 50% in size); conditions: Potency: AChE activity
Method in brief: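 Fluorimetric cell-based assay: intact SH-SY5Y cells, 30 min compound preincubation at 37 C, acetylthiocholine substrate with thiol probe Thiolite Green, 40 min RT development, fluorescence 490/520 nm.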

[3] = molecular target: Acetylcholinesterase (Homo sapiens) (UniProt P22303); assay: Acetylcholinesterase (AChE) small molecule antagonists: enzyme-based qHTS assay with human liver microsomes (AID 1347399; calls by dose curve; note: nearly all actives have a fitted effect of over 60% in size); conditions: Potency: qHTS inhibition
Method in brief: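 Recombinant human AChE (50 mU/mL in the enzyme mix) and human liver microsomes (0.25 mg/mL final) were preincubated with compound and NADPH (0.25 mg/mL final) for 30 min at 37 C. Acetylthiocholine/DTNB was then added; thiocholine was read colorimetrically after 10 min at room temperature.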

[4] = molecular target: Cytochrome P450 2D6 (Homo sapiens) (UniProt P10635); assay: Cytochrome P450 Family 2 Subfamily D Member 6 (CYP2D6) small molecule antagonists: luciferase reporter qHTS assay (AID 1671196); note: nearly all actives have a fitted effect of over 50% in size; note: potency is the fitted concentration of half-maximal effect; for activity change, negative = inhibition: series mostly up to about 120 µM
Method in brief: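 Luminescence (RLU), read 20 min after detection reagent, indicated CYP2D6 conversion of proluciferin to luciferin during a 1 h NADPH-dependent reaction at room temperature.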

[5] = molecular target: Cytochrome P450 2C19 (Homo sapiens) (UniProt P33261); assay: Cytochrome P450 Family 2 Subfamily C Member 19 (CYP2C19) small molecule antagonists: luciferase reporter qHTS assay (AID 1671197); note: nearly all actives have a fitted effect of over 65% in size; note: potency is the fitted concentration of half-maximal effect; for activity change, negative = inhibition: series mostly up to about 120 µM
Method in brief: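 CYP2C19 P450-Glo, 1536-well qHTS. Cpd + enzyme/proluciferin substrate 10 min RT; + NADPH regen, 37C 1 h; stop with luciferin detection reagent, 20 min RT, luminescence (RLU). Pos ctrl ketoconazole.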

[6] = molecular target: Cytochrome P450 1A2 (Homo sapiens) (UniProt P05177); assay: Cytochrome P450 Family 1 Subfamily A Member 2 (CYP1A2) small molecule antagonists: luciferase reporter qHTS assay (AID 1671199); note: nearly all actives have a fitted effect of over 50% in size; note: potency is the fitted concentration of half-maximal effect; for activity change, negative = inhibition: series mostly up to about 120 µM
Method in brief: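 CYP1A2 turnover of a luminogenic substrate was quantified after 1 h with NADPH regeneration at room temperature. Furafylline served as positive control.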

[7] = molecular target: Voltage-gated inwardly rectifying potassium channel KCNH2 (Homo sapiens) (UniProt Q12809); assay: Human Ether-a-go-go-Related Gene (hERG) channel small molecule antagonists: fluorescence cell-based qHTS assay (AID 1671200); note: nearly all actives have a fitted effect of over 50% in size; note: potency is the fitted concentration of half-maximal effect;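 for activity change, negative = inhibition: hERG-expressing U2OS cells given a thallium stimulus after FluxOR II dye loading; series mostly up to about 77 µM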
Method in brief: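 Measured: Tl+ flux via fluorescence (480/540 nm) in hERG-expressing U2OS cells after 1 h dye loading at room temperature.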

[8] = molecular target: Cytochrome P450 3A4 (Homo sapiens) (UniProt P08684); assay: Cytochrome P450 Family 3 Subfamily A Member 4 (CYP3A4) small molecule antagonists: luciferase reporter qHTS assay (AID 1671201); note: nearly all actives have a fitted effect of over 50% in size; note: potency is the fitted concentration of half-maximal effect; for activity change, negative = inhibition: series mostly up to about 120 µM
Method in brief: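 Setup: enzyme-substrate mix, compound pin transfer, 10 min RT. Reaction: NADPH regeneration solution, 1 h RT. Readout: detection reagent stops turnover, luminescence measured after 20 min, expressed in relative luminescence units.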

[9] = molecular target: Cytochrome P450 2C9 (Homo sapiens) (UniProt P11712); assay: Cytochrome P450 Family 2 Subfamily C Member 9 (CYP2C9) small molecule antagonists: luciferase reporter qHTS assay (AID 1671198); note: nearly all actives have a fitted effect of over 50% in size; note: potency is the fitted concentration of half-maximal effect; for activity change, negative = inhibition: series mostly up to about 120 µM
Method in brief: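 Enzyme-substrate mix preincubated with compound 10 min at room temperature; reaction started with NADPH regeneration solution, 1 h 37C. Luminescent luciferin product read after 20 min detection reagent.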
% is set by controls: 0 for no effect and ±100 for the full control effect.

Sequence of Acetylcholinesterase (Homo sapiens) (P22303 whole entry, looked up): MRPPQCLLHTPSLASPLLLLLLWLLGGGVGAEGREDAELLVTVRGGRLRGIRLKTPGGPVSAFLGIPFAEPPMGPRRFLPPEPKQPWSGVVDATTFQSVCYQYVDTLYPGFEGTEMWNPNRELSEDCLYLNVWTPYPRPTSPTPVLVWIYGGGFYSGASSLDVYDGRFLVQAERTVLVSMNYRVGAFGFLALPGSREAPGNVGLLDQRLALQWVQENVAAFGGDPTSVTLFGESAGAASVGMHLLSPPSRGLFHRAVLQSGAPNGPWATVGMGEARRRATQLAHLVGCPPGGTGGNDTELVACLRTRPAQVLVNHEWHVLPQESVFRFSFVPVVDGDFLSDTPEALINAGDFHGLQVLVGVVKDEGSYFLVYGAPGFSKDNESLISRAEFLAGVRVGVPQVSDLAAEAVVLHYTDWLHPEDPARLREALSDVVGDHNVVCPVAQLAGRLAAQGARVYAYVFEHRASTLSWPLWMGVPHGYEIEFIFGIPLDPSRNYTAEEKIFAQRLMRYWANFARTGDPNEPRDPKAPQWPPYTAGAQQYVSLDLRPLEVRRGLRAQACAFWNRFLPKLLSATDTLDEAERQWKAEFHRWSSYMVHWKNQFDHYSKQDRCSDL
Sequence of Voltage-gated inwardly rectifying potassium channel KCNH2 (Homo sapiens) (Q12809 whole entry, looked up): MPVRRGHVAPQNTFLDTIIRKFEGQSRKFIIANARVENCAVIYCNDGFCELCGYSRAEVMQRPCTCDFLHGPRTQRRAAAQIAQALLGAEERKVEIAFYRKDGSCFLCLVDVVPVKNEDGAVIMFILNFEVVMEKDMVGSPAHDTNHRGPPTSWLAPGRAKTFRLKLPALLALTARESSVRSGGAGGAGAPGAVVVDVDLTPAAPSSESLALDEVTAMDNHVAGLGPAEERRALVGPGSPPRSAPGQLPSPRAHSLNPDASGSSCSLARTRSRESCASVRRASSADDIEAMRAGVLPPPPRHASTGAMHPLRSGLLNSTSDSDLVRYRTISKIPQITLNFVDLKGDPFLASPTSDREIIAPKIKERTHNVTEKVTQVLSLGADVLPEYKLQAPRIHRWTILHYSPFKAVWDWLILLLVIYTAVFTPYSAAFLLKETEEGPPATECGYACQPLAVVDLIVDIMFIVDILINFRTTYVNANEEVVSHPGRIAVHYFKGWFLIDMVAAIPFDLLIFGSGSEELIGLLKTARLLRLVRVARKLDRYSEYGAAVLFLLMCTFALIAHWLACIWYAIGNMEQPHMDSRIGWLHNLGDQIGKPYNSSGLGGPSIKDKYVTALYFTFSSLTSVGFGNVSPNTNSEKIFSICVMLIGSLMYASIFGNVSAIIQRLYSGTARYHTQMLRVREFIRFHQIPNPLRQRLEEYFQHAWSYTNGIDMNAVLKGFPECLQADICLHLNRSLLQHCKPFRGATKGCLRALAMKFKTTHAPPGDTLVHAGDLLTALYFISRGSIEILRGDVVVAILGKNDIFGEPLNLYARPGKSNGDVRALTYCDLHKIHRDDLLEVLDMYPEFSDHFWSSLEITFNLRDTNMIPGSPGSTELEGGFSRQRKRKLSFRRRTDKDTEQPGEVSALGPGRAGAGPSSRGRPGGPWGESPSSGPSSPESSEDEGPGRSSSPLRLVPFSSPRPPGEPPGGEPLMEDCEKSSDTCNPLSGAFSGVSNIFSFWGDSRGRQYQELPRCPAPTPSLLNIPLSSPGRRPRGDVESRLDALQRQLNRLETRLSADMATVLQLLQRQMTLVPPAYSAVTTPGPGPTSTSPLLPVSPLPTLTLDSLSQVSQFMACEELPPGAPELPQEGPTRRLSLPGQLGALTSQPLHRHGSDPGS
Sequence of Cytochrome P450 2C19 (Homo sapiens) (P33261 whole entry, looked up): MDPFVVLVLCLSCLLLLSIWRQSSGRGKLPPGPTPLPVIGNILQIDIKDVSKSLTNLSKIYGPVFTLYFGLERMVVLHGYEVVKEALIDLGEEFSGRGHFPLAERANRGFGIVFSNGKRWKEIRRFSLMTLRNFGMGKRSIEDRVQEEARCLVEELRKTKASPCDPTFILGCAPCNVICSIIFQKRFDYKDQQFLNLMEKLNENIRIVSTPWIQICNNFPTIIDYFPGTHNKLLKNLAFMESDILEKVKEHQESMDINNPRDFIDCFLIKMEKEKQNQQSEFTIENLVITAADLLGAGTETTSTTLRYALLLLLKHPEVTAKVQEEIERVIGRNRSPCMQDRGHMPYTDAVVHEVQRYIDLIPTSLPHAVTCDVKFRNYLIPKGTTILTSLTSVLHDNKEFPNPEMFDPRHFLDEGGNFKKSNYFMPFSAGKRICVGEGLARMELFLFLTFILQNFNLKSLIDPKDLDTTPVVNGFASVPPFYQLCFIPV
Sequence of Cytochrome P450 2D6 (Homo sapiens) (P10635 whole entry, looked up): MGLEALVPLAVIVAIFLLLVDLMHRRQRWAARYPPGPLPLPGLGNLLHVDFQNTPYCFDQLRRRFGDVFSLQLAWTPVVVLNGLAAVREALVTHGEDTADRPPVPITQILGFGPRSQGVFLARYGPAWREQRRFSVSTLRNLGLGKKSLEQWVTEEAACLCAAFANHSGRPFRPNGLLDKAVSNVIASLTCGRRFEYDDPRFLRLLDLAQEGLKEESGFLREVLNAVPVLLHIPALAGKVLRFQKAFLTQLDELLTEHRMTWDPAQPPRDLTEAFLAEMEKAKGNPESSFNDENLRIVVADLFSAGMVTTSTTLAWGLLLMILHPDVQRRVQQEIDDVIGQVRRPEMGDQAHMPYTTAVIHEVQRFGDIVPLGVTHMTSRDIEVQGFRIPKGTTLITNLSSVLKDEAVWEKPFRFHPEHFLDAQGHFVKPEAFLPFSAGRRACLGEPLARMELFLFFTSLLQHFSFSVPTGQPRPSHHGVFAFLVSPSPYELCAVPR
Sequence of Cytochrome P450 2C9 (Homo sapiens) (P11712 whole entry, looked up): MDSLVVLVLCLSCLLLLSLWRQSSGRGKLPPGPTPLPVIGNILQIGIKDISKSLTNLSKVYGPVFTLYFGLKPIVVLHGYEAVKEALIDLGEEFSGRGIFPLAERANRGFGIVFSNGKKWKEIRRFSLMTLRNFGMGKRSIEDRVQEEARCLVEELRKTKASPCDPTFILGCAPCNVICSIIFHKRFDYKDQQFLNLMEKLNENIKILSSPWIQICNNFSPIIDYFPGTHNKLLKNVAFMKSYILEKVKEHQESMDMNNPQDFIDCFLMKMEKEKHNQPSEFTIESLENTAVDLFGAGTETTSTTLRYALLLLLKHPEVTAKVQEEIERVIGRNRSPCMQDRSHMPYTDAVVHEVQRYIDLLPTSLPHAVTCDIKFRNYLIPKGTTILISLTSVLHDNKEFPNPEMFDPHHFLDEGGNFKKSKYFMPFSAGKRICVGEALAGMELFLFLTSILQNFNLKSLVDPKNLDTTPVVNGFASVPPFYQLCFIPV
Sequence of Cytochrome P450 1A2 (Homo sapiens) (P05177 whole entry, looked up): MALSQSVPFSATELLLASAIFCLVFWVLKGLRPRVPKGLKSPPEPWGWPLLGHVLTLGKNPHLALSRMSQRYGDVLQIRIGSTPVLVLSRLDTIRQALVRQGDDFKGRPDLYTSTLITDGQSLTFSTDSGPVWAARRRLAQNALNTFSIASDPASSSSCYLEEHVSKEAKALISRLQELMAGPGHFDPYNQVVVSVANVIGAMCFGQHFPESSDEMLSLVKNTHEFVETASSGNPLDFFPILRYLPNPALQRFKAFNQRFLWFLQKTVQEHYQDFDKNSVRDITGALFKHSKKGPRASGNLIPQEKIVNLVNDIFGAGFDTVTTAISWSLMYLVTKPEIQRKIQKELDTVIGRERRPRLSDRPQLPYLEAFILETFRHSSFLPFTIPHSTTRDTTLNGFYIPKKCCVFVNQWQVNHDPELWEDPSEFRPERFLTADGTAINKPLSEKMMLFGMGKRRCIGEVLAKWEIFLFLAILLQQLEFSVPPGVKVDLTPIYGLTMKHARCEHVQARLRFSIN
Sequence of Cytochrome P450 3A4 (Homo sapiens) (P08684 whole entry, looked up): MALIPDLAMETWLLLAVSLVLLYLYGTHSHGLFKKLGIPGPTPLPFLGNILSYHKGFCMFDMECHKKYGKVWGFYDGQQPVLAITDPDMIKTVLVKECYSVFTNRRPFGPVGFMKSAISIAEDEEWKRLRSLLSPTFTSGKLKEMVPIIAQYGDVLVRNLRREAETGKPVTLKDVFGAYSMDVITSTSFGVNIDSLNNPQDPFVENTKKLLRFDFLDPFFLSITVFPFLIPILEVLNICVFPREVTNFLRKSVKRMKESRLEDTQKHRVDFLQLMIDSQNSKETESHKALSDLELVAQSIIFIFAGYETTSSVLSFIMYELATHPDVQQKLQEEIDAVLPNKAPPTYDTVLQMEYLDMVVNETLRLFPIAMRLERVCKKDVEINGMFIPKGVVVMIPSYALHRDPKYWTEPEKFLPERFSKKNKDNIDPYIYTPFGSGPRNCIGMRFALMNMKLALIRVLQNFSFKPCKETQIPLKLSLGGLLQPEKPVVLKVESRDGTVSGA

O=C1CN2CCOC2(c2ccccc2Cl)c2cc(Cl)ccc2N1 (stereo not drawn)
inactive: Potency [1] | Potency [2] | Potency [3] | Potency [6] | Potency [7]
active: Potency [4] 8.71 µM | Potency [5] 6.17 µM

Oc1c(Cl)cccc1Cl
inactive: Potency [1] | Potency [2] | Potency [3] | Potency [4] | Potency [5] | Potency [8]

Cc1nnc2n1-c1sc(CCC(=O)N3CCOCC3)cc1C(c1ccccc1Cl)=NC2
inactive: Potency [1] | Potency [2] | Potency [3] | Potency [4] | Potency [9] | Potency [6]

CNNC
active: Potency [4] 65.4 µM
inactive: Potency [1] | Potency [2] | Potency [3] | Potency [9]

CSc1ccc(C(=O)C(C)(C)N2CCOCC2)cc1
inactive: Potency [1] | Potency [2] | Potency [3]
active: Potency [4] 2.52 µM | Potency [5] 1.12 µM | Potency [9] 20 µM | Potency [8] 2 µM

CCC(C)n1c(=O)[nH]c(C)c(Br)c1=O (stereo not drawn)
inactive: Potency [1] | Potency [2] | Potency [3] | Potency [4] | Potency [7] | Potency [8]
active: Potency [5] 39.9 µM

O=C(O)C(Br)CBr (stereo not drawn)
active: Potency [4] 36.2 µM | Potency [6] 64.4 µM
inactive: Potency [1] | Potency [2] | Potency [3] | Potency [5] | Potency [7] | Potency [8]

CCCCOC(=O)c1ccccc1N
inactive: Potency [1] | Potency [2] | Potency [3] | Potency [4] | Potency [7] | Potency [8]
active: Potency [5] 28.4 µM | Potency [6] 8.99 µM

N#CCBr
inactive: Potency [1] | Potency [2] | Potency [3] | Potency [4] | Potency [5] | Potency [6] | Potency [8]

CCC(=O)C(CCN(C)C)(c1ccccc1)c1ccccc1
active: Potency [4] 5.49 µM | Potency [5] 11 µM
inactive: Potency [1] | Potency [2] | Potency [3] | Potency [6]

Fc1ccc(C2(Cn3cncn3)OC2c2ccccc2Cl)cc1 (stereo not drawn)
active: Potency [4] 39.9 µM | Potency [5] 0.252 µM | Potency [6] 5.03 µM | Potency [8] 0.894 µM
inactive: Potency [1] | Potency [2] | Potency [3]

NC(=O)O
inactive: Potency [1] | Potency [2] | Potency [3] | Potency [4] | Potency [5] | Potency [6] | Potency [8]

COc1cc(C[C@@H](C)N)c(OC)cc1C
active: Potency [4] 47.9 µM
inactive: Potency [1] | Potency [2] | Potency [3] | Potency [5] | Potency [9] | Potency [8]

C[N+](C)=CCl
inactive: Potency [1] | Potency [2] | Potency [3] | Potency [4] | Potency [5] | Potency [6] | Potency [8]

OC(Cn1cncn1)(c1ccc(F)cc1)c1ccccc1F (stereo not drawn)
inactive: Potency [1] | Potency [2] | Potency [3] | Potency [7]
active: Potency [4] 35.6 µM | Potency [5] 2 µM | Potency [6] 31.7 µM | Potency [8] 0.224 µM

Nc1cc(Cl)ccc1O
inactive: Potency [1] | Potency [2] | Potency [3] | Potency [7]
active: Potency [4] 34.4 µM | Potency [5] 21.7 µM | Potency [6] 30.7 µM | Potency [8] 21.7 µM

CC(N)=S
active: Potency [5] 71 µM
inactive: Potency [1] | Potency [2] | Potency [3] | Potency [4] | Potency [7] | Potency [8]

COc1ncc(F)c2nc(S(=O)(=O)Nc3c(F)cccc3F)nn12
inactive: Potency [1] | Potency [2] | Potency [3] | Potency [4] | Potency [5] | Potency [6] | Potency [7] | Potency [8]

[Cl][Sn]([Cl])([Cl])[Cl]
inactive: Potency [1] | Potency [2] | Potency [3] | Potency [4] | Potency [8]
active: Potency [5] 81.5 µM | Potency [6] 32.4 µM

Nc1cc2c3c(c1)C(c1ccccc1)=N[C@@H](NC(=O)c1cccnc1)C(=O)N3CC2
inactive: Potency [1] | Potency [2] | Potency [3] | Potency [4] | Potency [6] | Potency [7]
active: Potency [9] 7.1 µM | Potency [8] 11.2 µM

O=C1OC(c2ccc(O)c(S(=O)(=O)O)c2)(c2ccc(O)c(S(=O)(=O)O)c2)c2c(Br)c(Br)c(Br)c(Br)c21
inactive: Potency [1] | Potency [2] | Potency [3] | Potency [4] | Potency [5] | Potency [6] | Potency [7] | Potency [8]

N#Cc1c(Cl)cccc1Cl
inactive: Potency [1] | Potency [2] | Potency [3] | Potency [4] | Potency [5] | Potency [9] | Potency [8]

CC(Oc1ccc(Oc2ncc(C(F)(F)F)cc2Cl)cc1)C(=O)O (stereo not drawn)
inactive: Potency [1] | Potency [2] | Potency [3] | Potency [7] | Potency [8]
active: Potency [4] 71 µM | Potency [9] 35.6 µM | Potency [6] 39.9 µM

C[C@]1(O)CC[C@H]2[C@@H]3CCC4=CC(=O)CC[C@]4(C)[C@@]3(F)[C@@H](O)C[C@@]21C
active: Potency [5] 71.4 µM
inactive: Potency [1] | Potency [2] | Potency [3] | Potency [4] | Potency [7] | Potency [8]

CC1=C(C(=O)Nc2ccccc2)S(=O)(=O)CCO1
inactive: Potency [1] | Potency [2] | Potency [3] | Potency [4] | Potency [5] | Potency [7] | Potency [8]

OC(c1ccccc1)(c1ccccc1)C1CCNCC1
inactive: Potency [1] | Potency [2] | Potency [3] | Potency [9] | Potency [8]
active: Potency [4] 12.3 µM | Potency [5] 4.36 µM

CC(C)[N+](=O)[O-]
inactive: Potency [1] | Potency [2] | Potency [3] | Potency [4] | Potency [9] | Potency [7] | Potency [8]

CC1=C(C(=O)O)N2C(=O)[C@@H](N)[C@H]2SC1
inactive: activity change, negative = inhibition [1] 0.693% [at 23.6 µM] | activity change, negative = inhibition [2] 0.138% [at 23.8 µM] | activity change, negative = inhibition [3] 2.02% [at 23.6 µM] | activity change, negative = inhibition [4] -15.2% [at 23.6 µM] | activity change, negative = inhibition [6] 13% [at 23.6 µM] | activity change, negative = inhibition [7] 3.94% [at 15.8 µM] | activity change, negative = inhibition [8] 11.3% [at 23.6 µM]

C[C@]12CC[C@H]3[C@@H](CCC4=CC(=O)CC[C@@]43C)[C@@H]1CC[C@@H]2C(=O)O
inactive: Potency [1] | Potency [2] | Potency [3] | Potency [4] | Potency [6] | Potency [8]

O=C(CCN1CC1)OCC(CO)(COC(=O)CCN1CC1)COC(=O)CCN1CC1
inactive: Potency [1] | Potency [2] | Potency [3] | Potency [4] | Potency [9] | Potency [7] | Potency [8]

Nc1n[nH]c(N)n1
active: Potency [6] 64.4 µM
inactive: Potency [1] | Potency [2] | Potency [3] | Potency [5] | Potency [9] | Potency [7]

ClCCOCOCCCl
inactive: Potency [1] | Potency [2] | Potency [3] | Potency [4] | Potency [9] | Potency [6] | Potency [8]

C[N+](=O)[O-]
inactive: Potency [1] | Potency [2] | Potency [3] | Potency [4] | Potency [9] | Potency [7] | Potency [8]

C#CCN1C(=O)COc2cc(F)c(N3C(=O)C4=C(CCCC4)C3=O)cc21
active: Potency [4] 44.8 µM | Potency [9] 71 µM | Potency [6] 3.99 µM | Potency [8] 35.6 µM
inactive: Potency [1] | Potency [2] | Potency [3]

O=[N+]([O-])c1cccc2c([N+](=O)[O-])cccc12
active: Potency [5] 22.6 µM | Potency [9] 40.1 µM | Potency [6] 1.01 µM | Potency [7] 24.7 µM | Potency [8] 31.9 µM
inactive: Potency [1] | Potency [2] | Potency [3]
